The record followed here is PubChem BioAssay (NCI).

Structures are written as SMILES. The panel holds about 79,000 compounds, 15% with a hit somewhere; the sample as a whole holds those more often. A number with no mark means an inactive call. Calls of active or inactive are those of the source. Rule as the data show it: active = growth inhibition above about 70%; inactive = the rest.

Assay [1] can be described thus: NCI Yeast Anticancer Drug Screen. Data for the rad50 strain (AID 155).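 Also: 0% = growth of vehicle-only cultures of the same strain.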 To be noted: S. cerevisiae rad50 strain growth inhibition; at 50.0 µM; stronger effect = higher value. The method in brief: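 Genetically altered yeast (DNA repair pathway); compound treatment; growth inhibition vs vehicle ctrl.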
Assay [2] can be described thus: NCI Yeast Anticancer Drug Screen. Data for the mec2-1 strain (AID 157). To be noted: S. cerevisiae mec2-1 strain, at 50.0 µM, stronger effect = higher value. The gist of the method: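 Growth inhibition is read against vehicle-treated controls after compound exposure of the mec2-1 yeast strain, which is defective in DNA damage repair or cell cycle control.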
A short description of assay [3]: NCI Yeast Anticancer Drug Screen. Data for the sgs1 mgt1 strain (AID 161).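 Also: 0% = growth of cultures given vehicle only.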 To be noted: S. cerevisiae sgs1 mgt1 strain, at 50.0 µM, stronger effect = higher value. The gist of the method: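 Compounds are added to genetically altered yeast, and growth is compared with cultures given vehicle alone to give percent inhibition.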
A short description of assay [4]: NCI Yeast Anticancer Drug Screen. Data for the cln2 rad14 strain (AID 165).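 Also: 0% = growth equal to vehicle treated cultures.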 To be noted: S. cerevisiae cln2 rad14 strain, at 50.0 µM, stronger effect = higher value. The method in brief:
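Growth inhibition, relative to vehicle-treated controls, is the read-out. The test organism is a yeast strain with defined genetic alterations, cln2 rad14.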

A short description of assay [5]: NCI Yeast Anticancer Drug Screen. Data for the bub3 strain (AID 167). To be noted: S. cerevisiae bub3 mutant strain, at 50.0 µM, stronger effect = higher value. The method in brief:
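Yeast carrying a defined mutation is treated with each compound, and growth is compared with that of vehicle-exposed cells to give inhibition.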

Assay [6] can be described thus: NCI Yeast Anticancer Drug Screen. Data for the mlh1 rad18 strain (AID 175). To be noted: S. cerevisiae mlh1 rad18 strain growth inhibition; at 50.0 µM; stronger effect = higher value. The gist of the method: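 Cells of a genetically altered yeast strain, deficient in DNA damage repair, were treated with compound. Their growth was then compared with that of vehicle-treated cultures to give inhibition.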

With `O=C(COc1cccc(Cl)c1)NCc1ccccc1NC(=O)c1ccc(S(=O)(=O)F)cc1`, the growth inhibition in assay [1] was 95.2% (active); in assay [2], 84.3% (active); in assay [3], 95.2% (active); in assay [4] it was 89.9% (active); in assay [5], 90.5% (active); in assay [6] it was 95.8% (active).

For the compound `Cc1ccc(N2CCNCC2C)cc1` (configuration not stated), the growth inhibition was 6.15% in assay [1]; -13.2% in assay [2]; -4.6% in assay [3]; 8.95% in assay [4]; -9.25% in assay [5]; 11.2% in assay [6].

For the compound `CN1CCOP(=O)(Oc2ccccc2)N1` (configuration not stated), the growth inhibition in assay [1] is -46%; in assay [2] it was -17.4%; in assay [3], -26.1%; in assay [4], -64.2%; in assay [5], 4.5%; in assay [6] it was -16.1%.

For the compound `C=CCOC(=O)C(Br)CC` (configuration not stated), the growth inhibition in assay [1] was 7.65%; in assay [2], -3.2%; in assay [3], -3.7%; in assay [4], -6.25%; in assay [5], 11.9%; in assay [6], -14.5%.

In the case of `C=Cn1nnc(N)n1`, the growth inhibition in assay [1] was -4.9%; in assay [2] it was -0.45%; in assay [3], -16.7%; in assay [4], 4.55%; in assay [5], 17.1%; in assay [6], 9.05%.

Consider `CNC(=O)Oc1cccc2c(OC3OC(CO)C(O)C(O)C3O)cccc12` (configuration not stated), for which the growth inhibition in assay [1] was -25.5%; in assay [2] it was 19.4%; in assay [3] it was -12.8%; in assay [4] it was -16.7%; in assay [5], 2.05%; in assay [6] it was -23.9%.

Regarding `C/C=C/C(=O)O`, the growth inhibition in assay [1] is 4.3%; in assay [2] it was -4.65%; in assay [3], -24.5%; in assay [4], 10.2%; in assay [5], -0.05%; in assay [6], -9.75%.

Consider `CC1=C(\C=C/C(C)=C/C=C/C(C)=C/C=C/C=C(C)\C=C\C=C(C)/C=C/C2=C(C)CCCC2(C)C)C(C)(C)CCC1`, for which the growth inhibition was 28.8% in assay [1]; 9.35% in assay [2]; 27.1% in assay [3]; 26.4% in assay [4]; 37.2% in assay [5]; 45.5% in assay [6].

As for `CCC1CN1CCC(=O)Nc1ccccc1` (configuration not stated), the growth inhibition in assay [1] is -2.8%; in assay [2], -13.1%; in assay [3], -14.2%; in assay [4], -35.2%; in assay [5], -17.6%; in assay [6], 6.3%.

Consider `CC(Cc1ccc(Cl)cc1Cl)NO` (configuration not stated), for which the growth inhibition was 15.7% in assay [1]; -12.2% in assay [2]; -15.9% in assay [3]; -25.6% in assay [4]; -43.2% in assay [5]; -2.15% in assay [6].

In the case of `O=S(=O)(c1ccc(O)cc1)c1ccccc1O`, the growth inhibition in assay [1] was -1.95%; in assay [2], -6.35%; in assay [3], 15.2%; in assay [4], 3.75%; in assay [5], 0.6%; in assay [6], 28.9%.

Turning to `COc1cc(O)c2c(O)c3c(=O)cc(C)oc3cc2c1`, the growth inhibition is -9.75% in assay [1]; -6.2% in assay [2]; 20.6% in assay [3]; 12.6% in assay [4]; -1.95% in assay [5]; -5.35% in assay [6].

As to `CC1[N-]C(/C=N/O)NC(C)N1.CC1[N-]C(/C=N/O)NC(C)N1.[Br][Ni+2][Br]` (configuration not stated), the growth inhibition in assay [1] is -14.9%; in assay [2], -10%; in assay [3] it was -22.3%; in assay [4], -19%; in assay [5] it was 0.65%; in assay [6] it was -15.7%.

As for `C[N+](C)([O-])CCNC(=O)c1cc(N(CCCl)CCCl)c([N+](=O)[O-])cc1[N+](=O)[O-]`, the growth inhibition is -7.55% in assay [1]; -35% in assay [2]; -3.9% in assay [3]; -63.5% in assay [4]; -4.95% in assay [5]; -11.8% in assay [6].

Turning to `COC(=O)c1ccccc1N`, the growth inhibition in assay [1] is 13.5%; in assay [2], 1.95%; in assay [3], -0.55%; in assay [4] it was -29.5%; in assay [5], -2.9%; in assay [6] it was -6.75%.

As to `CC(=O)OC1CC2(C)C(=CC1C1SCCS1)CCC1C2CCC2(C)C(OC(C)=O)CCC12` (configuration not stated), the growth inhibition was -7.6% in assay [1]; 3.2% in assay [2]; -31.5% in assay [3]; 14.7% in assay [4]; -49.5% in assay [5]; 11.3% in assay [6].

With `CCOC(=O)C(C[Si](C)(C)C)P(=O)(OCC)OCC` (configuration not stated), the growth inhibition in assay [1] was -24.6%; in assay [2], -21.9%; in assay [3] it was -58.4%; in assay [4], -28.6%; in assay [5], -26.7%; in assay [6], -33%.

For the compound `CCOP(=O)(OCC)Oc1ccc(S(C)=O)cc1` (configuration not stated), the growth inhibition in assay [1] was -1.95%; in assay [2], -14.8%; in assay [3], -1%; in assay [4], -10.2%; in assay [5], 8.75%; in assay [6] it was -0.25%.

As for `Cc1cc(C)cc(OP(=O)(Oc2cc(C)cc(C)c2)Oc2cc(C)cc(C)c2)c1`, the growth inhibition is -13.3% in assay [1]; -24.6% in assay [2]; 5.45% in assay [3]; -3.65% in assay [4]; 1.7% in assay [5]; -5.25% in assay [6].

On to `Cc1cc(S(=O)(=O)F)ccc1NC(=O)NCc1ccc(N2C(N)=NC(N)=NC2(C)C)cc1`, for which the growth inhibition in assay [1] was -6.25%; in assay [2], -18%; in assay [3], -3.95%; in assay [4], -37.7%; in assay [5] it was -9.4%; in assay [6], -8.3%.

On to `S=P1(c2ccccc2)C=C(N2CCCC2)CC1` (configuration not stated), for which the growth inhibition is 20.4% in assay [1]; 20.2% in assay [2]; 16.6% in assay [3]; 1.7% in assay [4]; 11.7% in assay [5]; 20.4% in assay [6].

Take `O=C(COc1cccc(Cl)c1Cl)Nc1ccc[n+](Cc2ccc(S(=O)(=O)F)cc2)c1`: the growth inhibition in assay [1] was 20.4%; in assay [2], 0.15%; in assay [3] it was -5.45%; in assay [4], 31.2%; in assay [5], 7.4%; in assay [6], 28.6%.

Consider `C1CC[N-]CC1.CC(=N\O)/C(C)=N/O.CC(=N\O)/C(C)=N/O.CCOC(=O)CC[C-]=O.[Co+2]`, for which the growth inhibition in assay [1] is -15.1%; in assay [2] it was 8.95%; in assay [3], -10.1%; in assay [4] it was -39.3%; in assay [5], 18%; in assay [6], 9.55%.

As to `CNC(Cc1ccccc1)c1ccc(O)c(OC)c1` (configuration not stated), the growth inhibition in assay [1] is -0.5%; in assay [2], -15.6%; in assay [3], -7.35%; in assay [4], -35%; in assay [5], 5.05%; in assay [6] it was 0.75%.

On to `N.N.N.O=[N+]([O-])[O-].O=[N+]([O-])[O-].O=[N+]([O-])[O-].O=[N+]([O-])[O-].[Co+3]`, for which the growth inhibition in assay [1] was 11.6%; in assay [2] it was 20.7%; in assay [3] it was 25.5%; in assay [4] it was 31.3%; in assay [5], 11.8%; in assay [6] it was -1.35%.

As to `CCOP(=O)(Cc1ccc(N)cc1)OCC`, the growth inhibition is -23% in assay [1]; -34% in assay [2]; -21.2% in assay [3]; 19.9% in assay [4]; -23.9% in assay [5]; -14.2% in assay [6].

`CCCCCCCCCCCCN(C)C`: the growth inhibition in assay [1] is 45.4%; in assay [2] it was 28.7%; in assay [3], 35.9%; in assay [4] it was -6.2%; in assay [5] it was 29.1%; in assay [6], 37.9%.

On to `O=C1/C(=C\c2ccc([N+](=O)[O-])cc2)N2CCC1CC2`, for which the growth inhibition in assay [1] is -8.3%; in assay [2], 5.3%; in assay [3], -3.65%; in assay [4] it was -0.45%; in assay [5], 1.75%; in assay [6], 7.05%.

`CC(C)(C)NCC(COc1ccc([N+](=O)[O-])cc1)OP(c1ccccc1)c1ccccc1` (configuration not stated): the growth inhibition was 15.7% in assay [1]; 6.25% in assay [2]; 2.25% in assay [3]; 23.6% in assay [4]; 14.8% in assay [5]; 21.3% in assay [6].

Turning to `CCCCC(C(=O)NN)P(=O)(OCC)OCC` (configuration not stated), the growth inhibition in assay [1] is -0.9%; in assay [2], -5.2%; in assay [3] it was 15.8%; in assay [4] it was -14.7%; in assay [5], -1.95%; in assay [6] it was 0.95%.

Consider `O=c1c(O)c(-c2ccccc2)oc2ccccc12.[Zr]`, for which the growth inhibition in assay [1] was -22.1%; in assay [2] it was -6.65%; in assay [3], -7.7%; in assay [4], 18.4%; in assay [5], 22.4%; in assay [6], -7.75%.

With `CN1CCCC(O)(C(=O)c2ccccc2)C1` (configuration not stated), the growth inhibition is 4.15% in assay [1]; -15.2% in assay [2]; 0.7% in assay [3]; -16% in assay [4]; -9.35% in assay [5]; 12.9% in assay [6].

With `Cc1cc(NC(=O)/C=C/c2ccc([N+](=O)[O-])cc2Cl)ccc1S(=O)(=O)F`, the growth inhibition in assay [1] is -30.5%; in assay [2], -8.5%; in assay [3], -5.6%; in assay [4], -17.4%; in assay [5] it was 2.85%; in assay [6], -32.5%.

For `C=CCOCN1c2cc(OC)c([C@@]3(C(=O)OC)C[C@@H]4CN(CCc5c3[nH]c3ccccc53)C[C@](O)(CC)C4)cc2[C@@]23CCN4CC=C[C@@](CC)([C@@H](OC(C)=O)[C@](O)(C(=O)OC)[C@H]12)[C@H]43`, the growth inhibition in assay [1] was -21.2%; in assay [2], -8.75%; in assay [3], 2.35%; in assay [4], 0.2%; in assay [5] it was -0.05%; in assay [6], -16.4%.

Consider `CC(=O)C(Sc1ccccc1[N+](=O)[O-])C(C)=O.[Co]`, for which the growth inhibition in assay [1] was 33.2%; in assay [2], 9.5%; in assay [3], 4.75%; in assay [4] it was -1.3%; in assay [5] it was 6.45%; in assay [6] it was 15.8%.

Regarding `Oc1ccccc1C=NC1CCCCC1.Oc1ccccc1C=NC1CCCCC1.[Ni+2]`, the growth inhibition was 38.6% in assay [1]; -9.25% in assay [2]; 28.6% in assay [3]; -40.8% in assay [4]; -0.1% in assay [5]; -15.4% in assay [6].

As to `CCCCCCN(CCCCCC)C1C=CCCC1` (configuration not stated), the growth inhibition in assay [1] is -5.4%; in assay [2] it was -11.2%; in assay [3], 0.25%; in assay [4] it was -32.6%; in assay [5], -2.2%; in assay [6], -4.15%.
